# Key:
# Test in all cases: DAPPL (digital affinity profiling via proximity ligation, sequencing); 10 mM Tris-HCl pH 7.5, 50 mM NaCl, 1 mM DTT, 4% glycerol, room temperature, 30 min; GST-TFs on glutathione beads, 16-mer random dsDNA library, 0.1% formaldehyde crosslink after washing; high values mean tight binding
# FLI1 = target: T1, FLI1 (Homo sapiens, UniProt Q01543 1-452); conditions: protein: recombinant; tags: N-terminal GST; dsDNA, one strand shown
# T1 sequence: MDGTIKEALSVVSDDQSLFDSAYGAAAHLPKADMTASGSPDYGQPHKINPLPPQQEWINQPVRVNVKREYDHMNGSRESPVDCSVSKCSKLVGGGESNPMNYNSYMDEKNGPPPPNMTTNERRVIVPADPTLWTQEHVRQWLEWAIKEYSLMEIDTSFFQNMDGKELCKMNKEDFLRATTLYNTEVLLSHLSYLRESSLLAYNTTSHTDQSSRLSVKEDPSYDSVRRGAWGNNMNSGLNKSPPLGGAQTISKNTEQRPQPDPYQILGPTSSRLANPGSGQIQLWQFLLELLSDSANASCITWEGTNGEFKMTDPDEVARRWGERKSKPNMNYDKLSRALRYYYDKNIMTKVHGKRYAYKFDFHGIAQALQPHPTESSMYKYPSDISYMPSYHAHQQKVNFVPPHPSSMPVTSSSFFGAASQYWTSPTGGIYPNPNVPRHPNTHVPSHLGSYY
# In short: (§1)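 A tag-only sample was pooled with DNA-barcoded human transcription factors that had been expressed in yeast as GST fusions and captured on glutathione beads. The pools were incubated for 30 min at room temperature with 200 nmole of a random double-stranded 16-mer DNA library in Tris/NaCl/DTT/glycerol buffer, then washed, crosslinked with 0.1% formaldehyde, proximity-ligated (BsaI/T4 ligase, 1 h, 37 °C), PCR-amplified and sequenced on an Illumina NextSeq500. Binding signal is each hexamer's read frequency for a factor divided by its frequency for the tag-only sample.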
# ELK1 = target: T2, ELK1 (Homo sapiens, UniProt P19419 1-428); conditions: protein: recombinant; tags: N-terminal GST; dsDNA, one strand shown
# T2 sequence: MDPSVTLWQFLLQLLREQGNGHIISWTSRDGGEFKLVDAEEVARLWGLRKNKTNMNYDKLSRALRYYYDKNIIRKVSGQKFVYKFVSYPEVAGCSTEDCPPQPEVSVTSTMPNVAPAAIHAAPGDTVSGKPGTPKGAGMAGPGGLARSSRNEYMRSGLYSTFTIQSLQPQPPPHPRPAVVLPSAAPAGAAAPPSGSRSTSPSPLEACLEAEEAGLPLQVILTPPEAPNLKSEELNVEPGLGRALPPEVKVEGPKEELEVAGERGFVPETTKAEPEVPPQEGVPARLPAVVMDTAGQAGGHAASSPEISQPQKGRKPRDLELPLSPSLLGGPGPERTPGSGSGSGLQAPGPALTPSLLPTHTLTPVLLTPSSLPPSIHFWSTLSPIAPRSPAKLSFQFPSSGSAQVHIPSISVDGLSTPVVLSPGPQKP
# In short: as §1
# GABPA = target: T3, GABPA (Homo sapiens, UniProt Q06546 1-454); conditions: protein: recombinant; tags: N-terminal GST; dsDNA, one strand shown
# T3 sequence: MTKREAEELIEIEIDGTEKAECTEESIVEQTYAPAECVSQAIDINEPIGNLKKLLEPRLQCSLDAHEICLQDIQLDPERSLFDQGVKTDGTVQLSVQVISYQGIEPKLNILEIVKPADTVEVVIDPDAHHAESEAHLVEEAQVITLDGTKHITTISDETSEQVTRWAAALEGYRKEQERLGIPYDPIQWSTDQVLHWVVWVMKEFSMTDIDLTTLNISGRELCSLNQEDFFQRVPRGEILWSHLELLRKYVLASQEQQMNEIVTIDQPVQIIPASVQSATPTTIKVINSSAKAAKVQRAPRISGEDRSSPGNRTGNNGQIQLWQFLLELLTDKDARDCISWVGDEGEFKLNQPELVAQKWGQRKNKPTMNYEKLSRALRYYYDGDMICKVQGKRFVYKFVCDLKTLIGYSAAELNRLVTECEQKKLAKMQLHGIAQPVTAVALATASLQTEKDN
# In short: as §1
# ERG = target: T4, ERG (Homo sapiens, UniProt P11308 1-479); conditions: protein: recombinant; tags: N-terminal GST; dsDNA, one strand shown
# T4 sequence: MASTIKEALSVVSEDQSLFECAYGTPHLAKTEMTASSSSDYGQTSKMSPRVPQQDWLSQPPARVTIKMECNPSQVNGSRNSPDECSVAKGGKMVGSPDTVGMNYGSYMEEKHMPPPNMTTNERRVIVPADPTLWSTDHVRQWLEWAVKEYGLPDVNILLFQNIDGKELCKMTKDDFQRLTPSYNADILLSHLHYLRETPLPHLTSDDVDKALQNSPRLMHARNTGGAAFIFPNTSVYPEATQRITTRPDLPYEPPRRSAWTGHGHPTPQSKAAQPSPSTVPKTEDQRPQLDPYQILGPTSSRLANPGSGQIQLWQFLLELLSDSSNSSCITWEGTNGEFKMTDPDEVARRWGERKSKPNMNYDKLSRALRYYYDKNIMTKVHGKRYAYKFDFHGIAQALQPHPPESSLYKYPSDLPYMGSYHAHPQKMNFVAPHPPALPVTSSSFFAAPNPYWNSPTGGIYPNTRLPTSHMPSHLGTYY
# In short: as §1
# ELF1 = ELF1 (Homo sapiens, UniProt P32519 1-619); conditions: protein: recombinant; tags: N-terminal GST; dsDNA, one strand shown
# In short: as §1
# EHF = target: T5, EHF (Homo sapiens, UniProt Q9NZC4 1-300); conditions: protein: recombinant; tags: N-terminal GST; dsDNA, one strand shown
# T5 sequence: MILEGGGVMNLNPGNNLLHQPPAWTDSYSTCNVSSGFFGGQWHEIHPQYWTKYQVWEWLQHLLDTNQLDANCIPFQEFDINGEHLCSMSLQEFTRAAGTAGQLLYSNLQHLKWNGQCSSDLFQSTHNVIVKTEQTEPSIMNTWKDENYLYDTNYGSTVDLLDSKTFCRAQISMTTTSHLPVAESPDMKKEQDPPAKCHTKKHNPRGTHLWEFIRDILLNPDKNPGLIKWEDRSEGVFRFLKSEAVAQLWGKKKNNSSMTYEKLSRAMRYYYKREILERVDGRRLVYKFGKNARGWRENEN
# In short: as §1
# SPI1 = SPI1 (Homo sapiens, UniProt P17947 1-270); conditions: protein: recombinant; tags: N-terminal GST; dsDNA, one strand shown
# In short: as §1
# SPIB = SPIB (Homo sapiens, UniProt Q01892 1-262); conditions: protein: recombinant; tags: N-terminal GST; dsDNA, one strand shown
# In short: as §1
# FEV = target: T6, FEV (Homo sapiens, UniProt Q99581 1-238); conditions: protein: recombinant; tags: N-terminal GST; dsDNA, one strand shown
# T6 sequence: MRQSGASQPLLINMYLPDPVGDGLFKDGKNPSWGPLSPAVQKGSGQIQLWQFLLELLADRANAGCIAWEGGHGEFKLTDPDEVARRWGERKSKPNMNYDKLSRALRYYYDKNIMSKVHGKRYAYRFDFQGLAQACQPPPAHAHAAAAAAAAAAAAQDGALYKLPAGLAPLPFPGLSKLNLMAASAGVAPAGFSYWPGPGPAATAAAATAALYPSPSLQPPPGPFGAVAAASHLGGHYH
# In short: as §1
# ETV5 = ETV5 (Homo sapiens, UniProt P41161 1-510); conditions: protein: recombinant; tags: N-terminal GST; dsDNA, one strand shown
# In short: as §1
# HSF1 = HSF1 (Homo sapiens, UniProt Q00613 1-529); conditions: protein: recombinant; tags: N-terminal GST; chain copies: 3; dsDNA, one strand shown
# In short: as §1
# SPIC = target: T7, SPIC (Homo sapiens, UniProt Q8N5J4 1-248); conditions: protein: recombinant; tags: N-terminal GST; dsDNA, one strand shown
# T7 sequence: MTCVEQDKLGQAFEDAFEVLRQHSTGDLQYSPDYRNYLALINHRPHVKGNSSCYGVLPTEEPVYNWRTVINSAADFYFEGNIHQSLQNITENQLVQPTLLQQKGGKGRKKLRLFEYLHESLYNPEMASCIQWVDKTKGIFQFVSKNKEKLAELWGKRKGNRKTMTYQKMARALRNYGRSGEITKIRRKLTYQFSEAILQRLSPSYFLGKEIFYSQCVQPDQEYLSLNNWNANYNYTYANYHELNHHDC
# In short: as §1
# ELF4 = ELF4 (Homo sapiens, UniProt Q99607 1-663); conditions: protein: recombinant; tags: N-terminal GST; dsDNA, one strand shown
# In short: as §1
# ELK4 = target: T8, ELK4 (Homo sapiens, UniProt P28324-2 1-405); conditions: protein: recombinant; tags: N-terminal GST; dsDNA, one strand shown
# T8 sequence: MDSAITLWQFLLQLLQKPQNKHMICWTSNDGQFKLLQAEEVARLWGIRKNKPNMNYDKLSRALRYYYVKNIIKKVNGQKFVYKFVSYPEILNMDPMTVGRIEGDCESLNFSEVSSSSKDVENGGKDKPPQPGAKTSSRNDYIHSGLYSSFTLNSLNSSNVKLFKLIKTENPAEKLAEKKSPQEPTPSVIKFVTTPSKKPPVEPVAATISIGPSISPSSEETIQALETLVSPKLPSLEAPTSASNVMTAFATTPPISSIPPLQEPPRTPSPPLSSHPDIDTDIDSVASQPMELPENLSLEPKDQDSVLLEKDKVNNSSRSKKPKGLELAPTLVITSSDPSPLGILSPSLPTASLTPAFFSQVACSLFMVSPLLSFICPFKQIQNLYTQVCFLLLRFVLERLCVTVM
# In short: as §1
# ETV2 = target: T9, ETV2 (Homo sapiens, UniProt O00321 1-342); conditions: protein: recombinant; tags: N-terminal GST; dsDNA, one strand shown
# T9 sequence: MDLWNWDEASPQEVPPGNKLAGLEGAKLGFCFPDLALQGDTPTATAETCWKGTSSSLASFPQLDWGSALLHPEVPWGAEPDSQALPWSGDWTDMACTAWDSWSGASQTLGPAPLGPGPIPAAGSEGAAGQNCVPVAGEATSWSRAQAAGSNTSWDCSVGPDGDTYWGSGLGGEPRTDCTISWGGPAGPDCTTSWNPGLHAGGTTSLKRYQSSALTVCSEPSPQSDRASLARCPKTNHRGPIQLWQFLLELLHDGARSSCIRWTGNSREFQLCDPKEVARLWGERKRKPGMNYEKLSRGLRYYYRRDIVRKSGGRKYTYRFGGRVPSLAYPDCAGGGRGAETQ
# In short: as §1
# ELF3 = target: T10, ELF3 (Homo sapiens, UniProt P78545 1-371); conditions: protein: recombinant; tags: N-terminal GST; dsDNA, one strand shown
# T10 sequence: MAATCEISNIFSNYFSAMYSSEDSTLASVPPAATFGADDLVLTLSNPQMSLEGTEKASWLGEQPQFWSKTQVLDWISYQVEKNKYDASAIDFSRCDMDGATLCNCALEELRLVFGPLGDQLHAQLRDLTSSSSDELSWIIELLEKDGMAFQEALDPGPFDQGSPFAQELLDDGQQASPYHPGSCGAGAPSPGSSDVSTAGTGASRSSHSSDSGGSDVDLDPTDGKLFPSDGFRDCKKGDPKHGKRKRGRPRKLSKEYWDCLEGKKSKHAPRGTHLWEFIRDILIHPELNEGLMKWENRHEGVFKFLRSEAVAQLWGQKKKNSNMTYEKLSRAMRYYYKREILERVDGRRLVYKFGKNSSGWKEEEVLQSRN
# In short: as §1
# CRX = CRX (Homo sapiens, UniProt O43186 1-299); conditions: protein: recombinant; tags: N-terminal GST; dsDNA, one strand shown
# In short: as §1
# ETV1 = ETV1 (Homo sapiens, UniProt P50549 1-477); conditions: protein: recombinant; tags: N-terminal GST; dsDNA, one strand shown
# In short: as §1
# Chain of SPIB (Q01892 whole entry): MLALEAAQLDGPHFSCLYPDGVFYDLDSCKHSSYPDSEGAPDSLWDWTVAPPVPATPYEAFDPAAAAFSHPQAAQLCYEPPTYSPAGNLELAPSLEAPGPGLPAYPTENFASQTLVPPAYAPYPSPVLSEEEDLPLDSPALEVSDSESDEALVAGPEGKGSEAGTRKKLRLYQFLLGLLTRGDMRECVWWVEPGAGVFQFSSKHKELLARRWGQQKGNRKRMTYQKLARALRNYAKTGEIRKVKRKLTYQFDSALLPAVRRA
# Chain of HSF1 (Q00613 whole entry): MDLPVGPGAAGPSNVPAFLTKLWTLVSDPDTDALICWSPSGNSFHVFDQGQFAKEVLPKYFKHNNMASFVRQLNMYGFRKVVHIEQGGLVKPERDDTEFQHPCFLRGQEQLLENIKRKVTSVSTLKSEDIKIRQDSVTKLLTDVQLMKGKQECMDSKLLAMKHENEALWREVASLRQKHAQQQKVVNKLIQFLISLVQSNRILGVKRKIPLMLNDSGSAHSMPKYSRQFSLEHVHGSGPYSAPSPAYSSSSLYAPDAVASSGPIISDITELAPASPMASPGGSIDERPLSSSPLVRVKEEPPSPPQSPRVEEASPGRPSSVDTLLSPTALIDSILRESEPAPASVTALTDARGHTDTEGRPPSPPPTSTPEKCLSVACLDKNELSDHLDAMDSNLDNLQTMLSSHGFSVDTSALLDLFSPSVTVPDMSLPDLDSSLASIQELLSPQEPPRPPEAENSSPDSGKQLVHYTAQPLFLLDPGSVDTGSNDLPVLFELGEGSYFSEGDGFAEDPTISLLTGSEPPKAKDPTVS
# Chain of CRX (O43186 whole entry): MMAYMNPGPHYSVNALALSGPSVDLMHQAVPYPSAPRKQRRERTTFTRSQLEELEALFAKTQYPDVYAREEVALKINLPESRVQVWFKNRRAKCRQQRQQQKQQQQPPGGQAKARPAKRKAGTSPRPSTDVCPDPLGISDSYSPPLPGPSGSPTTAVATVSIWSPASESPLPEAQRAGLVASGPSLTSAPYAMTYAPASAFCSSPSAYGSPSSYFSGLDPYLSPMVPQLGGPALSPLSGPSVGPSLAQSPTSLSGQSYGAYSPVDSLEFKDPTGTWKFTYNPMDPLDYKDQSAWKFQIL
# Chain of ETV1 (P50549 whole entry): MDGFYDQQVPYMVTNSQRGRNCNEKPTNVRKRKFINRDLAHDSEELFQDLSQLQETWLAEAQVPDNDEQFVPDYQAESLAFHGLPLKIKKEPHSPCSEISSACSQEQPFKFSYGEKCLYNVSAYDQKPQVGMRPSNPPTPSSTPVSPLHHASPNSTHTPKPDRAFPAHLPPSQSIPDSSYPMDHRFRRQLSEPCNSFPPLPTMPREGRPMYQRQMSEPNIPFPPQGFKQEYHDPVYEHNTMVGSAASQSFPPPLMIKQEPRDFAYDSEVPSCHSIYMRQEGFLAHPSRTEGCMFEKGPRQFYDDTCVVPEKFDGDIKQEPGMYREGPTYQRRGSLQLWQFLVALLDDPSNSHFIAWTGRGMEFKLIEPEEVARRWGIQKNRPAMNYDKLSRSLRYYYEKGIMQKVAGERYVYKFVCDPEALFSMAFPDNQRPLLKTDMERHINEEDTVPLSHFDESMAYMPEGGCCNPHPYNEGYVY
# Chain of ELF4 (Q99607 whole entry): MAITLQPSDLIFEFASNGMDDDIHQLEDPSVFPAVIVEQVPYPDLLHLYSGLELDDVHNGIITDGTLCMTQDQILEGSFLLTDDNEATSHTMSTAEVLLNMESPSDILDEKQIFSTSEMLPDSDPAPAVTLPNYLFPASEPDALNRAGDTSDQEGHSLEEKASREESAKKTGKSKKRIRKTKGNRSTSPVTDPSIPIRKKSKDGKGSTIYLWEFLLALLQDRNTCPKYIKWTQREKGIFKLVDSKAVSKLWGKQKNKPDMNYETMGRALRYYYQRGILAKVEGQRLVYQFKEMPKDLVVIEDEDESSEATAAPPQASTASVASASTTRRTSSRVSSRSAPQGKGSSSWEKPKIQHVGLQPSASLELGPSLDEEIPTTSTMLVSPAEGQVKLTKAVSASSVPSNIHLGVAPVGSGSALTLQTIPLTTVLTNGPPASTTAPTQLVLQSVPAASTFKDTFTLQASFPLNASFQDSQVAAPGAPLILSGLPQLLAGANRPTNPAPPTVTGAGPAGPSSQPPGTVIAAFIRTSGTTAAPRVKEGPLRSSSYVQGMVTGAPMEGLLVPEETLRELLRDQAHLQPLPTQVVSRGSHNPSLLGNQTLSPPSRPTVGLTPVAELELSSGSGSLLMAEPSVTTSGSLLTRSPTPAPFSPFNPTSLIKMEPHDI
# Chain of ETV5 (P41161 whole entry): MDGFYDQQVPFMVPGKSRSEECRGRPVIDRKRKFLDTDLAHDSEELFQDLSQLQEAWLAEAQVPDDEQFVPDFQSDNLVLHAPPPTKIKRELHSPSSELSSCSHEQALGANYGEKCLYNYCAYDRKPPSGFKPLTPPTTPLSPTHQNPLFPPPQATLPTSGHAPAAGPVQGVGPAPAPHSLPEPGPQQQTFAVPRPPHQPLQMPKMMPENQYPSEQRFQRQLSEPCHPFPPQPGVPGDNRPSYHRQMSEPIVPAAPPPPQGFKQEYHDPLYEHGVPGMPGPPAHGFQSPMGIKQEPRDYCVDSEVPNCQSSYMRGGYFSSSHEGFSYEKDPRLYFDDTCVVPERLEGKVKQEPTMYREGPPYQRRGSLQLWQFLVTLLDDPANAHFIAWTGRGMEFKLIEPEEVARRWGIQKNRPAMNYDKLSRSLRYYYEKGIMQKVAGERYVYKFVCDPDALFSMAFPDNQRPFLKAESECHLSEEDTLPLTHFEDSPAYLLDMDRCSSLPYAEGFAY
# Chain of ELF1 (P32519 whole entry): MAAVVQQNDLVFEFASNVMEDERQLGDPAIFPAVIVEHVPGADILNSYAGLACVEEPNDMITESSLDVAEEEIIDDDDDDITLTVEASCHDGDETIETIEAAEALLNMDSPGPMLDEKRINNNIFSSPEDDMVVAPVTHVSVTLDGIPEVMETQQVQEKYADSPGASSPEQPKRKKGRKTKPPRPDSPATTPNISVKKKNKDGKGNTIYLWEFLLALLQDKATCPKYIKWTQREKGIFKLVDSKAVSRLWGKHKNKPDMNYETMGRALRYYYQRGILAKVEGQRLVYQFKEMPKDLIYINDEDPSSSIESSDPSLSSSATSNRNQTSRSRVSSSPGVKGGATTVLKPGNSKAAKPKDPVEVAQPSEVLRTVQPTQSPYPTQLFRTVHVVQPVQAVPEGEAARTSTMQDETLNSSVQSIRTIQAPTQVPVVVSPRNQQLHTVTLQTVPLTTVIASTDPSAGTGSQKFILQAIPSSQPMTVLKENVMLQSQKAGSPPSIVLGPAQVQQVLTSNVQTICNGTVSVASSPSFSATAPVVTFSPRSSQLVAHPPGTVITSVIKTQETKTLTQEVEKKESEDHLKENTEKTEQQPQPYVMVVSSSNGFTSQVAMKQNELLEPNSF
sequence,measurement,setting,value
TCACTA,binding signal,FLI1,"1.21 fold enrichment (6-mer frequency, TF over GST control)"
same,binding signal,ELK1,"1.22 fold enrichment (6-mer frequency, TF over GST control)"
same,binding signal,GABPA,"1.17 fold enrichment (6-mer frequency, TF over GST control)"
same,binding signal,ERG,"1.17 fold enrichment (6-mer frequency, TF over GST control)"
same,binding signal,ELF1,"1.21 fold enrichment (6-mer frequency, TF over GST control)"
same,binding signal,EHF,"1.17 fold enrichment (6-mer frequency, TF over GST control)"
same,binding signal,SPI1,"1.23 fold enrichment (6-mer frequency, TF over GST control)"
same,binding signal,SPIB,"1.25 fold enrichment (6-mer frequency, TF over GST control)"
same,binding signal,FEV,"1.11 fold enrichment (6-mer frequency, TF over GST control)"
same,binding signal,ETV5,"1.06 fold enrichment (6-mer frequency, TF over GST control)"
same,binding signal,HSF1,"1.16 fold enrichment (6-mer frequency, TF over GST control)"
same,binding signal,SPIC,"1.16 fold enrichment (6-mer frequency, TF over GST control)"
same,binding signal,ELF4,"1.12 fold enrichment (6-mer frequency, TF over GST control)"
same,binding signal,ELK4,"1.28 fold enrichment (6-mer frequency, TF over GST control)"
same,binding signal,ETV2,"1.18 fold enrichment (6-mer frequency, TF over GST control)"
same,binding signal,ELF3,"1.19 fold enrichment (6-mer frequency, TF over GST control)"
same,binding signal,CRX,"1.27 fold enrichment (6-mer frequency, TF over GST control)"
same,binding signal,ETV1,"1.06 fold enrichment (6-mer frequency, TF over GST control)"
